Source: PubChem BioAssay (Center for Chemical Genomics, University of Michigan)
The entries come from a sample that favours hits as a whole.
Dicer inh – inhibitors of human Dicer processing of pre-microRNA; z-score at 25 µM; Q9UPY3; cat-ELCCA pre-miR-21 Dicer processing, chemiluminescence; hits give high values; 6% of 47,000 active; in the data active means z-score above about 3, passing the limit was not always enough;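 further: higher signal means more uncleaved substrate so more Dicer inhibition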
A number is an active result.

For O=C1CC(/C=C/c2ccccc2)Cc2nc(N3CCN(c4ccccc4)CC3)ncc21 (configuration not stated) the results were Dicer inh inactive.
Screening Oc1ccccc1-c1nc(/C=C/c2ccccc2Cl)no1 returned Dicer inh inactive.
CCOC(=O)C1CCN(C(=S)NC2CC3C=CC2C3)CC1 (configuration not stated) was read as Dicer inh inactive.
CN1C(=O)CC(NCc2ccc3c(c2)OCO3)C1=O (configuration not stated) was read as Dicer inh inactive.
Screening CCc1ccc(C2c3c(oc4ccc(F)cc4c3=O)C(=O)N2c2nc(C)c(C)s2)cc1 (configuration not stated) returned Dicer inh inactive.
`CCN(CC)CCNc1ncnc2c1sc1nc3c(cc12)COC(C)(C)C3` gave Dicer inh inactive.
For CC(CNc1ccc(C(F)(F)F)cc1[N+](=O)[O-])OC(=O)c1cc2ccccc2oc1=O (configuration not stated) the results were Dicer inh inactive.
`N/C(=N\OC(=O)Nc1csc(-c2cccc(Cl)c2Cl)n1)c1ccc(Cl)cc1` gave Dicer inh inactive.
`Cc1ccc(C(=O)O)c2c1N[C@H](c1cccc(Cl)c1)C1CC=CC21` (some centres not stated) gave Dicer inh inactive.
For N/C(=N\C(=S)Nc1ccc(Cl)c(Cl)c1)c1ccccc1 the results were Dicer inh 5.4.
Screening COc1ccc(-c2nc3n(n2)C(c2cccc(OC)c2OC)C2=C(CCCC2=O)N3)cc1OC (configuration not stated) returned Dicer inh inactive.
Screening O=C(CSc1nccc(C(F)(F)F)n1)c1cccnc1 returned Dicer inh inactive.
Screening Cc1cc(C2C(=O)c3ccccc3C2=O)nc2ccccc12 returned Dicer inh inactive.
For CCOC(=O)C1C(=O)NC(N2CCc3ccccc32)=NC1c1ccco1 (configuration not stated) the results were Dicer inh inactive.
O=C(NC(=S)Nc1c(Cl)cc(Cl)cc1Cl)c1ccccc1 was read as Dicer inh inactive.
`CCc1cccc(CC)c1NC(=O)C(Cl)Cl` gave Dicer inh inactive.
CN(C)C(=O)C(=O)c1c(-c2ccc(Br)cc2)[nH]c2ccccc12 was read as Dicer inh inactive.
For Nc1nc2ncc(CNc3ccc(C(=O)N[C@@H](CCC(=O)O)CC(=O)O)cc3)nc2c(=O)[nH]1 the results were Dicer inh inactive.
For CN(C)Cc1c(O)ccc2c(=O)c(Oc3ccc4ccccc4c3)c(C(F)(F)F)oc12 the results were Dicer inh inactive.
Screening Cc1nc2nc(C(C)C)cc(=O)n2[nH]1 returned Dicer inh inactive.
Screening O=C1CC(c2cccc3ccccc23)Sc2nc(-c3ccccc3)nn21 (configuration not stated) returned Dicer inh 4.4.
`S=c1[nH]c2cc(Cl)cc(Cl)c2o1` gave Dicer inh inactive.
Screening CN1CCN(CCCCC(=O)O)CC1 returned Dicer inh 4.
For O=C(CCSc1nnc(NC(=O)Cn2c(=O)sc3ccccc32)s1)Nc1ccccc1 the results were Dicer inh inactive.
Nc1nc(/C=C/c2ccccc2O)nc(-c2ccccc2O)n1 was read as Dicer inh inactive.
For CCOC(=O)c1cnc(N2CCOCC2)nc1N the results were Dicer inh inactive.
For Nc1ccc(Nc2ccc(N)cc2S(=O)(=O)O)cc1 the results were Dicer inh 44.
`O=C1CC(c2cccc(Br)c2)Nc2ccc3ccccc3c21` (configuration not stated) gave Dicer inh 3.42.
c1ccc(CN2CCC(Nc3ncnc4cc(-c5ccccc5)sc34)CC2)cc1 was read as Dicer inh inactive.
Cc1nc(SCc2ccccc2)c(C#N)c(C)c1C was read as Dicer inh inactive.
`CC(=O)Nc1ccc(-n2sc3c(c2=S)-c2ccccc2NC3(C)C)cc1` gave Dicer inh 5.3.
`N#Cc1c(C(F)(F)F)cc(-c2ccccc2)nc1SCC(=O)c1ccccc1` gave Dicer inh inactive.
Screening COc1ccc(O)c(C2=Nc3ccccc3N=C(C(F)(F)F)C2)c1 returned Dicer inh 3.16.
For CC(C)(C)C(=O)CSc1n[nH]c(=O)n1-c1ccccc1C(F)(F)F the results were Dicer inh inactive.
`CCCCCCc1c(O)c2cccc3c4c(n(c1=O)c23)CCCC4` gave Dicer inh inactive.
`CCCOc1ccc(-c2cn3ccccc3n2)cc1` gave Dicer inh 3.86.
For COc1cccc(C2C3=C(CC(C)(C)CC3=O)OC3=C2C(=O)CC(C)(C)C3)c1O the results were Dicer inh inactive.
O=C(c1ccccc1)c1cccc2c1NCC2 was read as Dicer inh inactive.
`COc1ccc(-c2cnc3c(-c4ccc(Cl)cc4)c(C)nn3c2N)cc1OC` gave Dicer inh inactive.
